# From PubChem BioAssay (NCATS)
# Inconclusive results are not listed. Unmarked numbers belong to inactive results. The call rests on the fitted dose curve; in most records, active means well fitted activation curve with a large enough effect; inconclusive means small, poorly fitted or top-dose-only effect; inactive means flat fitted curve, though single readings scatter.
# Experiment: Primary redox qHTS assay for identification of artifact compounds. (AID 1845223);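 further: 0% = DMSO and 100% = reference compound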
# Details: Amplex Red/HRP redox cycling with DTT, fluorescence; series mostly up to 53.8 µM; redox activity (% of DA3003): at the top concentration
# Procedure, shortened: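 Redox-cycling detection via DTT (250 uM final) oxidation coupled to Amplex Red (25 uM)/HRP (250 mU/mL) in HBSS. 15 min preincubation plus 30 min after DTT, room temperature. Ex/Em 525/598 nm; 4-parameter Hill fit against DMSO and 10 uM DA3003.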
row,SMILES,redox activity (% of DA3003)
1,CCN1CCN(c2cc(-c3ccc(F)cc3)c3c(n2)CCCCCC3)CC1,-3.96%
2,CCC(C(=O)NC(=O)NC(C)=O)c1ccccc1 (configuration not stated),-3.48%
3,Brc1ccc([C@H]2CN3CCSC3=N2)cc1,-4.29%
4,CCOC(=O)c1ccc(OCCN2C[C@H](O)[C@@H](O)[C@H](O)[C@H]2CO)cc1,-0.661%
5,CC(C)(C)c1nnc(NS(=O)(=O)c2ccccc2)s1,-2.43%
6,CCOC(=O)c1ccc(NC(=O)CN2CCCCC2)cc1,1.24%
7,CC(C(=O)O)c1ccc(/C=C2\CCCCC2=O)cc1 (configuration not stated),-1.93%
8,Cn1cc(S(C)=O)c(=O)c2ccc(F)cc21 (configuration not stated),-1.22%
9,CC(=O)Oc1ccc(C2(c3ccc(OC(C)=O)cc3)Oc3ccccc3NC2=O)cc1,6.44%
10,O=C(O)CNC(=O)CNC(=O)CNC(=O)CSC(=O)c1ccccc1,-4.34%
11,O=C(CCCCCCCCC#CI)Oc1ccccc1,-0.0521%
12,O=[N+]([O-])c1nccn1CO[C@@H](CO)[C@H](O)CO,-0.584%
13,CN(CC1(C)CCCO1)S(=O)(=O)c1ccc(Cl)c(S(N)(=O)=O)c1 (configuration not stated),-1.66%
14,CCc1cc(S(=O)(=O)O)c2cc(C(C)C)cccc1-2,1.69%
15,C[N+]1(CC2COC(c3ccccc3)(c3ccccc3)O2)CCCCC1 (configuration not stated),16.8% [at 25.6 µM]
16,O=C(CCC1CCN(Cc2ccccc2)CC1)c1ccc2c(c1)NCCCC2,12.2%
17,CCOC(=O)Cn1cccc1-c1nc(-c2ccc(OC)cc2)c(-c2ccc(OC)cc2)s1,-3.41%
